# Source: the supplement of paper PMC12024529
# Test system: HEK293 WT BDD-FVIII-Gluc
# Test: secreted FVIII-Gluc luciferase Z-score vs DMSO control; higher = more FVIII-Gluc secretion
# Settings: 5 µM
# Method: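 Natural plant-compound library (480 compounds, ST catalogue IDs) screened on HEK293 cells stably expressing WT BDD-FVIII-Gaussia luciferase fusion at 5 µM. Secreted Gluc activity in the medium is given as a Z-score relative to DMSO controls.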
row,SMILES,secreted FVIII-Gluc luciferase Z-score
1,Nc1nc2c(ncn2[C@@H]2O[C@H](COP(=O)(O)O)[C@@H](O)[C@H]2O)c(=O)[nH]1,0.0522
2,COc1cc2ccc(=O)oc2cc1O,0.0462
3,CO[C@@H]1[C@@H](OC2OC(C)C(OC3CC(C)(O)C(O)C(C)O3)C(N(C)C)C2O)[C@@H](CC=O)C[C@@H](C)[C@@H](OC2CCC(N(C)C)C(C)O2)/C=C/C=C/C[C@@H](C)OC(=O)C[C@H]1O (stereo partly drawn),0.36
4,CC(=O)Oc1ccc(/C=C/C(=O)CC2OC(Oc3cc(OC(C)=O)c4c(c3)O[C@@H](c3ccc(OC(C)=O)cc3)CC4=O)C(OC(C)=O)C(OC(C)=O)C2OC(C)=O)cc1 (stereo partly drawn),0.201
5,C=C1CC/C=C(\C)CC[C@@H]2[C@@H]1CC2(C)C,0.299
6,CO[C@H]1/C=C/O[C@@]2(C)Oc3c(C)c(O)c4c(O)c(c(/C=N/N5CCN(C)CC5)c(O)c4c3C2=O)NC(=O)/C(C)=C\C=C\[C@H](C)[C@H](O)[C@@H](C)[C@@H](O)[C@@H](C)[C@H](OC(C)=O)[C@@H]1C,-0.504
7,Cn1ccc(O)c(C#N)c1=O,0.00283
8,O=C1C[C@@H](c2ccccc2)Oc2cc(O)cc(O)c21,0.733
9,COc1cc2c(cc1OC)C(=O)N(C)CC2,0.547
10,O=C(O)C(=O)Cc1ccccc1,0.46
11,COC(=O)C[C@](O)(CCCC(C)(C)O)C(=O)O[C@@H]1C(OC)=C[C@]23CCCN2CCc2cc4c(cc2[C@H]13)OCO4,-4.72
12,O=C(/C=C/c1ccc(O)c(O)c1)OC(Cc1ccc(O)c(O)c1)C(=O)O (stereo not drawn),0.861
13,Cc1ccc(CC(Cc2nc3ccccc3[nH]2)c2nc3ccccc3[nH]2)cc1 (stereo not drawn),0.284
14,COc1cc([C@@H]2Oc3cc(C4Oc5cc(O)cc(O)c5C(=O)[C@H]4O)ccc3O[C@H]2CO)ccc1O (stereo partly drawn),0.0424
15,C1CCN2CC3CC(CN4CCCC[C@H]34)C2C1 (stereo partly drawn),1.22
16,N[C@H](Cc1c[nH]c2ccccc12)C(=O)O,0.298
17,CC1(C)CCC[C@@]2(C)C1CCC1(C)OC(=O)CC12 (stereo partly drawn),0.281
18,C[C@H]1[C@H](C)CC[C@]2(C(=O)O)CC[C@]3(C)C(=CCC4[C@@]5(C)C[C@@H](O)[C@H](O)[C@@](C)(CO)[C@@H]5CC[C@]43C)[C@H]12 (stereo partly drawn),-0.822
